In PubChem BioAssay (EPA / NIEHS) one finds outcome and AC50 data, which are given here for 23 compounds.

Records with an inconclusive call do not appear. The source made the active and inactive calls. How the source made its calls, unless noted: active means hit-call score of the fitted dose curve at least 0.9, where 1 is the maximum; inconclusive means response in the unintended direction; inactive means score below 0.9.

Assay [1] concerns the target Cellular tumor antigen p53 (Homo sapiens) (UniProt P04637). In words: TOX21_p53_BLA_p2_ratio: Tox21 HCT-116 p53 Agonism Beta-lactamase Assay, Ratio, Phase 2 (AID 2283592). The method in brief:
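Cleaved-to-uncleaved substrate ratio (460 vs 530 nm) measured in HCT116 cells with an inducible beta-lactamase reporter linked to p53 activity. Compounds incubated 16 h at 37C before 2 h room-temperature CCF4-AM loading.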

A short description of assay [2]: TOX21_p53_BLA_p3_viability: Viability Assessment in the Tox21 HCT-116 p53 Agonism Beta-lactamase Assay, Phase 3 (AID 2283593).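 Further: cells exposed to compound for 16 h before reading.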 The gist of the method:
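Cellular ATP was quantified by CellTiter-Glo luminescence, read after 30 min at room temperature. Beforehand, HCT116 cells (4000/well) received compound 5 h post-seeding, 217-fold diluted from DMSO, then incubated 16 h at 37C.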

Assay [3] concerns the target Cellular tumor antigen p53 (Homo sapiens) (UniProt P04637). The experiment in a line: TOX21_p53_BLA_p3_ratio: Tox21 HCT-116 p53 Agonism Beta-lactamase Assay, Ratio, Phase 3 (AID 2283596). The gist of the method:
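Cells were seeded at 4000/well, rested 5 h at 37C, then dosed with DMSO compound solutions (217-fold dilution) for 16 h. CCF4-AM substrate was loaded for 2 h at room temperature, and the 460/530 nm emission ratio was fitted for gain of signal versus DMSO.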

Assay [4] can be described thus: TOX21_p53_BLA_p4_viability: Viability Assessment in the Tox21 HCT-116 p53 Agonism Beta-lactamase Assay, Phase 4 (AID 2283597).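 Further: hits lower the luminescence signal meaning cytotoxicity.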 The gist of the method:
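Viability is taken as cellular ATP: after 16 h compound exposure of HCT116 cells and a 2 h room-temperature CCF4-AM substrate step, CellTiter-Glo reagent is added and luminescence is measured 30 min later.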

Assay [5] in a line: TOX21_p53_BLA_p5_viability: Viability Assessment in the Tox21 HCT-116 p53 Agonism Beta-lactamase Assay, Phase 5 (AID 2283600). The gist of the method:
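Viability is taken from cellular ATP content, measured by luciferase luminescence in the same wells after the beta-lactamase ratio read. Cells are seeded at 4000 per well and exposed to DMSO-dissolved compounds, diluted 217-fold, for 16 h.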

For assay [6], the target named is Cellular tumor antigen p53 (Homo sapiens) (UniProt P04637). The experiment in a line: TOX21_p53_BLA_p4_ratio: Tox21 HCT-116 p53 Agonism Beta-lactamase Assay, Ratio, Phase 4 (AID 2283601). The method in brief:
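Signal is the blue/green (460nm/530nm) ratio of cleaved versus uncleaved CCF4-AM substrate, read after 2 h substrate loading. Cells were HCT116 carrying the p53-responsive beta-lactamase reporter, dosed 16 h at 37C, 5% CO2; CellTiter-Glo measured in parallel.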

The target is the same in assay [7]. In words: TOX21_p53_BLA_p5_ratio: Tox21 HCT-116 p53 Agonism Beta-lactamase Assay, Ratio, Phase 5 (AID 2283599). The gist of the method:
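Beta-lactamase reporter ratio (blue 460 nm over green 530 nm, 405 nm excitation) after 2 h CCF4-AM loading, in HCT-116 cells exposed 16 h at 37 C to compounds pinned at 217-fold dilution. Increases relative to DMSO baseline scored.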

The test system of assay [8] is Thyroperoxidase (TPO), gene 54314. In words: CCTE_Simmons_AUR_rTPO: CCTE's Amplex UltraRed Assay for Thyroperoxidase (TPO) Inhibition, Simmons Lab (AID 2283662).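 Further: potency for loss of signal meaning inhibition of peroxidase activity.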 The gist of the method: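 Rat thyroid microsomes (5 ug protein) were incubated with test compound (8 concentrations, 5 nM–87.5 uM final, 0.5% DMSO), 25 uM Amplex UltraRed and 300 uM H2O2 in 200 mM phosphate buffer for 30 min at 37C in the dark; fluorescence read at 544/590 nm.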

The target of assay [9] is Luciferin 4-monooxygenase (Photinus pyralis) (UniProt P08659). The experiment in a line: CCTE_Simmons_QuantiLum_inhib_2: CCTE's Firefly Luciferase Inhibition Assay, Simmons Lab (AID 2283767). The gist of the method: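 Cell-free QuantiLum luciferase, 5 ng/well; compounds 5 nM–87.5 uM final, 8 conc, 0.5% DMSO; 30 min, 37C, dark. Detection reagent (150 uM D-luciferin, 147 uM dATP, CoA, DTT, pH 7.8 final) injected per well, kinetic luminescence. Triplicate biological replicates.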
Luciferin 4-monooxygenase (Photinus pyralis), sequence (P08659 whole entry, looked up): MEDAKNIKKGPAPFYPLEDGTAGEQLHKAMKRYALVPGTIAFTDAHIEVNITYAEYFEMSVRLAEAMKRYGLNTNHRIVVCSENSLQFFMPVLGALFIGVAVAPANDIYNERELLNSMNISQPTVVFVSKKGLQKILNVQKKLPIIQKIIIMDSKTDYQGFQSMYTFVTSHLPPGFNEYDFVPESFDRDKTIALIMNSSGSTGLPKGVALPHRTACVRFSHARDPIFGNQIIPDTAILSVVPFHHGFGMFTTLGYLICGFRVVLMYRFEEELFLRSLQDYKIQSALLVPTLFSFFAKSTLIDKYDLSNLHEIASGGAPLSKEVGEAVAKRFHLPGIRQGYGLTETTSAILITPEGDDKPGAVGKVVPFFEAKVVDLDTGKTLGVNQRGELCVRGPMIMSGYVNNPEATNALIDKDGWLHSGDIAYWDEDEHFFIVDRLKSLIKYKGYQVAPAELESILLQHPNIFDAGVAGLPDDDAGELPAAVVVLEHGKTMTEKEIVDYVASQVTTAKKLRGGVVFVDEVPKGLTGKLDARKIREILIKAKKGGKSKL

Assay [10] can be described thus: CCTE_Simmons_CellTiterGLO_HEK293T: Viability Assessment in CCTE's Assays for Thyroperoxidase (TPO) Inhibition, Simmons Lab (AID 2283665). The gist of the method: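 Luminescent ATP readout (CellTiter-Glo, 20 min at room temperature) after 24 hr exposure of HEK293T cells to 5 nM–87.5 uM final compound; signal loss relative to DMSO vehicle indicated cytotoxicity; dichlone titrated as positive control.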
In general terms: ATP-based viability assays read luminescence as a measure of living cells.

Assay [11] in a line: STM_H9_OrnCyssISnorm_ratio: Stemina devTOX quickPredict H9 human embryonic stem cell (hESC)-based Assay for Ornithine (ORN):Cystine (CYSS) Ratio (AID 2283714). The gist of the method: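 Ratio of internal-standard-normalized ornithine to cystine, measured by UPLC-HRMS in spent media from the last 24 h. H9 cells kept pluripotent, dosed 72 h with daily media and compound renewal; DMSO 0.1% serves as baseline.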

Assay [12] can be described thus: CEETOX_H295R_MTT_cell_viability: Viability Assessment in the CeeTox HT-H295R MTT Assay (AID 2283718; active means hit-call score of the fitted dose curve at least 0.9, where 1 is the maximum; inactive means score below 0.9). The method in brief: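 MTT reduction (0.5 mg/ml, 4 h at 37 C; absorbance at 570 and 650 nm) gave viability as background-corrected percent change versus controls. H295R cells had 48 h forskolin (10 uM) prestimulation, then 48 h chemical exposure at 0.1% DMSO.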

The subject of assay [13] is chicken Androgen Receptor (AR), gene 422165. In words: ATG_chAR_XSP1: Attagene TRANS-FACTORIAL Multi-Species (XSP1) HepG2 Assay for chicken Androgen Receptor (AR) (AID 2283768). The gist of the method:
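Reporter mRNA read by RT-PCR with fluorescent labelling and capillary electrophoresis 24 h after chemical dosing of transiently transfected HepG2 cells. Chicken AR-Gal4 chimera, partially stimulated with 3 nM 6-alpha-fluorotestosterone; activity fitted upward relative to DMSO.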

For assay [14], the system named is frog Androgen Receptor (AR), gene 399456. In words: ATG_frAR_XSP1: Attagene TRANS-FACTORIAL Multi-Species (XSP1) HepG2 Assay for frog Androgen Receptor (AR) (AID 2283770). As to the method:
ATG_XSP1_multi-species_TRANS is a cell-based, multiplexed assay created by modifying the existing Attagene TRANS-FACTORIAL system to include a panel of nuclear receptors from some or all the following species: human (Homo sapiens), mouse (Mus musculus), frog (Xenopus laevis), zebrafish (Danio rerio), chicken (Gallus gallus), and turtle (Chrysemys picta). The ECOTOX-FACTORIAL format uses HepG2, a human liver cell line, with measurements taken at 24 hours after chemical dosing in a 24-well plate. Xsp1 included 3 nM 6-alpha-fluorotestosterone to partially stimulate the androgen receptor.ATG_frAR_XSP1 is one of 29 assay components measured or calculated from the ATG_XSP1_multi-species_TRANS assay. It is designed to make measurements of mRNA induction, a form of inducible reporter, as detected with fluorescence intensity signals by Reverse transcription polymerase chain reaction (RT-PCR) and Capillary electrophoresis technology.The assay endpoint ATG_frAR_XSP1 was analyzed in the positive analysis fitting direction relative to DMSO as the negative control and baseline of activity. […] Furthermore, this assay endpoint can be referred to as a primary readout, because this assay has produced multiple assay endpoints where this one serves a reporter gene function. […]

Assay [15] concerns the target zebrafish Estrogen Receptor (ESR1), esr1 (gene 259252) (UniProt P57717). In words: ATG_zfER1_XSP1: Attagene TRANS-FACTORIAL Multi-Species (XSP1) HepG2 Assay for zebrafish Estrogen Receptor (ESR1) (AID 2283772). The method in brief: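 Exogenous chimeric receptor-GAL4 activity is measured in transiently transfected human HepG2 liver cells after 24 h compound exposure. Reporter transcripts are detected by RT-PCR and fluorescent capillary electrophoresis, analysed for signal gain relative to DMSO.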

Assay [16] relates to zebrafish Estrogen Receptor (ESR2B), gene 317733. In words: ATG_zfER2b_XSP1: Attagene TRANS-FACTORIAL Multi-Species (XSP1) HepG2 Assay for zebrafish Estrogen Receptor (ESR2B) (AID 2283773). The method in brief: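 Medium contained 3 nM 6-alpha-fluorotestosterone. Reporter mRNA induction by exogenous zebrafish ER2b-Gal4 chimera was read 24 h post-dose in transiently transfected HepG2 cells, using RT-PCR, fluorescent labelling, HpaI digestion and capillary electrophoresis.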

Assay [17] concerns frog Estrogen Receptor (ESR2), gene 100174814. The experiment in a line: ATG_frER2_XSP1: Attagene TRANS-FACTORIAL Multi-Species (XSP1) HepG2 Assay for frog Estrogen Receptor (ESR2) (AID 2283774). The gist of the method: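 Reporter mRNA from a multiplexed TRANS system, measured by RT-PCR with fluorescent labelling and capillary electrophoresis, 24 hours after chemical exposure. Human HepG2 liver cells carried exogenous frog ER-Gal4 chimera; medium included 3 nM 6-alpha-fluorotestosterone; increases versus DMSO analysed.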

Assay [18] is described as follows: ACEA_AR_agonist_AUC_viability: ACEA Biosciences xCELLigence Real-Time Cell Analysis on Androgen Receptor Agonism for Viability (AID 2283775).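 On AC50: viability read 80 hours after compound addition.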 The method in brief: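 Viability endpoint from xCELLigence impedance in 22Rv1 prostate cells at 80 h. Eight-point series, 100 uM maximum final.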

Cellular tumor antigen p53 (Homo sapiens), sequence (P04637 whole entry, looked up): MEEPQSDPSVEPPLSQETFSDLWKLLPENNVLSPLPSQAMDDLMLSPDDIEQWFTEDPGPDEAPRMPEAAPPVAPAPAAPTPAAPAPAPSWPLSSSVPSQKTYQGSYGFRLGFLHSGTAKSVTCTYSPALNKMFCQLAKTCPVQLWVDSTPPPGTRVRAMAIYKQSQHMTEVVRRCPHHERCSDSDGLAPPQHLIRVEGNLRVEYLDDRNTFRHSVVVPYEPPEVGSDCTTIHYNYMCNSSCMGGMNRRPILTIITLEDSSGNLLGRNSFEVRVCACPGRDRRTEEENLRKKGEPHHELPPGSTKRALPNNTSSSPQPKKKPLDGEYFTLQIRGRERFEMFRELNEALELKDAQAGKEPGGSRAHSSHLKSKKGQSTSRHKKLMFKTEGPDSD
zebrafish Estrogen Receptor (ESR1), esr1 (gene 259252), sequence (P57717 whole entry, looked up, the tested form may be a part): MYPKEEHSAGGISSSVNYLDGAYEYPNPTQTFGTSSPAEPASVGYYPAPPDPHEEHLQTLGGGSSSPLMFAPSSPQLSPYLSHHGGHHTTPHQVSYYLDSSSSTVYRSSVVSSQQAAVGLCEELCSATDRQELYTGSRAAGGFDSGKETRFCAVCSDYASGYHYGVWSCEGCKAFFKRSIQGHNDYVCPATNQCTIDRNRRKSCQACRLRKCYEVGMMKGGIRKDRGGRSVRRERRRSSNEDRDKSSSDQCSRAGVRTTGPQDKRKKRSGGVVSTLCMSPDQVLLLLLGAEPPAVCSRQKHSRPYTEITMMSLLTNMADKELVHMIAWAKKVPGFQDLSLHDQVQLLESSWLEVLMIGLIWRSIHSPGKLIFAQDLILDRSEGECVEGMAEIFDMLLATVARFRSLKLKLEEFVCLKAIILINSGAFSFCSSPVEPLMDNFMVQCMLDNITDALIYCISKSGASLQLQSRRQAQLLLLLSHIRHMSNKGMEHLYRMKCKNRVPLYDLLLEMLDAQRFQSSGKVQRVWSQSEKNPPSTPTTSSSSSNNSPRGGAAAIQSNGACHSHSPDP

Regarding `CCCOC(=O)CCCCC(=O)OCCC`, the result in [1], in assay [2], in assay [3], in assay [4], in assay [5] and in [6] was inactive.

`CNC(=S)N(C)C`: the outcome in [1], in assay [2], in [3], in assay [4], in [7] and in assay [6] was inactive.

Usually AC50 stands for the midpoint of the concentration-response curve, whichever way the signal moves. As to `C1=Cc2ccccc2C1`, the half-maximal activity concentration (AC50) in assay [8] was 43600 nM (active). Further, the compound was called inactive in assay [9].

As to `CNC(=S)NN`, in [8], the AC50 was 22500 nM (active). In addition, the outcome in [10] and in [9] was inactive.

On to `O=C1CCCCCCCCCCC(=O)OCCO1`, for which, in assay [11], the result was inactive.

Consider `O=C(Nc1ccccc1SSc1ccccc1NC(=O)c1ccccc1)c1ccccc1`, for which the compound was classed as inactive in assay [12].

On to `O=C(c1ccc(O)cc1)c1ccc(O)cc1O`, for which the AC50 in assay [13] was 1560 nM (active); in assay [14], 2780 nM (active); in assay [15] it was 1760 nM (active); in [16] it was 1230 nM (active); in assay [17] it was 729 nM (active).

For `O=P(O)(O)Oc1ccccc1`, the outcome in assay [3], in assay [7] and in assay [5] was inactive.

Consider `CCN(CCO)c1cccc(C)c1`, for which the result in assay [3] and in assay [7] was inactive.

As for `O=C(O)CCCC[C@@H]1SC[C@@H]2NC(=O)N[C@@H]21`, in assay [18], the call was inactive.

In the case of `S=C(NC1CCCCC1)NC1CCCCC1`, in [12], the compound was classed as inactive.

For the compound `CO[Si](OC)(OC)c1ccccc1`, the outcome in assay [3], in [4] and in assay [6] was inactive.

For the compound `CCCCCCCOC(=O)CCC`, the outcome in assay [18] was inactive.

On to `C=CCOCC(O)CCl` (stereo unspecified), for which the result in assay [2], in [7], in assay [5] and in assay [6] was inactive.

Consider `CCCc1ccc(OC)cc1`, for which the outcome in assay [18] was inactive.

Take `Oc1ccc(Cl)cc1Cc1cc(Cl)ccc1O`: the compound was called inactive in assay [12]. In addition, the concentration at half-maximal activity (AC50) in assay [18] was 11500 nM (active).

`O=C(c1ccccc1)C1CCC1`: the outcome in [18] was inactive.

Turning to `C[Si](C)O[Si](C)(C)O[Si](C)(C)O[Si](C)C`, the result in assay [3] and in assay [5] was inactive.

On to `O=C(O)c1cc(Cl)cc([N+](=O)[O-])c1Cl`, for which the outcome in assay [5] and in assay [6] was inactive.

In the case of `CO[Si](CCC1CCC2OC2C1)(OC)OC` (stereo unspecified), in assay [12], the call was inactive.

`CCN(Cc1cccc(S(=O)(=O)O)c1)c1ccc(C(=C2C=CC(=[N+](CC)Cc3cccc(S(=O)(=O)[O-])c3)C=C2)c2ccccc2)cc1`: the compound was classed as inactive in assay [2], in assay [7] and in [6].

Consider `O=c1cc(-c2ccccc2)oc2ccccc12`, for which the outcome in assay [18] was inactive.

For the compound `COc1ccc(-c2coc3cc(O)ccc3c2=O)cc1`, the result in assay [2], in [3], in assay [4] and in assay [5] was inactive.
